Data on 1 molecule can be found in the supplement of paper PMC8728848.

Test in all cases: glycan array binding signal (z-score within array); higher = stronger binding
What all share (details): glycan notation: IUPAC condensed, linker removed

One assay concerns the target GalNAc(b1-3)GalNAc. A digest of the protocol:
(§1)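 The Consortium for Functional Glycomics database supplied 3228 glycan arrays, of which those lacking an available protein sequence were dropped. The binding signal, a within-array Z-score, was averaged across arrays of the same protein sequence and across linkers. Negative scores can be read as non-binding.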

In the next assay the target is GalNAc(b1-3)GlcNAc. Put shortly: as §1
Assay [1] deals with GalNAc(b1-4)GlcNAc(b1-2)Man(a1-3)[GalNAc(b1-4)GlcNAc(b1-2)Man(a1-6)]Man(b1-4)GlcNAc(b1-4)GlcNAc. Put shortly: as §1
In the next assay the target is GlcA(b1-3)GlcNAc. Put shortly:
as §1

For assay [2], the target named is GlcNAc(b1-2)[GlcNAc(b1-4)]Man(a1-3)[GlcNAc(b1-4)][GlcNAc(b1-2)Man(a1-6)]Man(b1-4)GlcNAc(b1-4)GlcNAc. A digest of the protocol: as §1
Assay [3] has as its target GlcNAc(b1-3)Gal(b1-4)GlcNAc(b1-3)Gal(b1-4)GlcNAc(b1-3)Gal(b1-4)GlcNAc(b1-3)Gal(b1-4)GlcNAc(b1-2)Man(a1-3)[GlcNAc(b1-3)Gal(b1-4)GlcNAc(b1-3)Gal(b1-4)GlcNAc(b1-3)Gal(b1-4)GlcNAc(b1-3)Gal(b1-4)GlcNAc(b1-2)Man(a1-6)]Man(b1-4)GlcNAc(b1-4)[Fuc(a1-6)]GlcNAc. A digest of the protocol:
as §1

The target in a further assay is Kdn(a2-6)Gal(b1-4)GlcNAc. A digest of the protocol:
as §1

Assay [4] has as its target Man(a1-2)Man(a1-3)[Man(a1-2)Man(a1-6)]Man. Put shortly:
as §1

The target of assay [5] is Man(a1-2)Man(a1-6)[Man(a1-3)]Man(a1-6)[Man(a1-2)Man(a1-2)Man(a1-3)]Man(b1-4)GlcNAc(b1-4)GlcNAc. A digest of the protocol: as §1
The target in assay [6] is Neu5Ac(a2-3)Gal(b1-3)GalNAc(b1-3)Gal(a1-4)Gal(b1-4)Glc. A digest of the protocol:
as §1

Assay [7] has as its target Neu5Ac(a2-3)Gal(b1-4)GlcNAc(b1-2)Man. A digest of the protocol: as §1
Assay [8] concerns the target Neu5Ac(a2-3)Gal(b1-4)GlcNAc(b1-3)Gal(b1-4)GlcNAc(b1-3)[Neu5Ac(a2-3)Gal(b1-4)GlcNAc(b1-3)Gal(b1-4)GlcNAc(b1-6)]GalNAc. A digest of the protocol: as §1
Assay [9] concerns the target Neu5Ac(a2-3)Gal(b1-4)GlcNAc(b1-3)Gal(b1-4)GlcNAc(b1-6)[Gal(b1-3)]GalNAc. Put shortly:
as §1

Assay [10] concerns the target Neu5Ac(a2-3)Gal(b1-4)GlcNAc6S. Put shortly: as §1
Assay [11] has as its target Neu5Ac(a2-3)Gal6S(b1-4)GlcNAc. A digest of the protocol: as §1
The next assay deals with Neu5Ac(a2-3)GalNAc. A digest of the protocol:
as §1

Assay [12] has as its target Neu5Ac(a2-6)Gal(b1-3)GlcNAc(b1-3)[Gal(b1-4)GlcNAc(b1-6)]Gal(b1-4)Glc. Put shortly:
as §1

In assay [13] the target is Neu5Ac(a2-6)Gal(b1-4)GlcNAc(b1-2)[Neu5Ac(a2-6)Gal(b1-4)GlcNAc(b1-4)]Man(a1-3)[GlcNAc(b1-4)][Neu5Ac(a2-6)Gal(b1-4)GlcNAc(b1-4)Man(a1-6)]Man(b1-4)GlcNAc(b1-4)GlcNAc. A digest of the protocol: as §1
The target of assay [14] is Neu5Ac(a2-6)Gal(b1-4)GlcNAc(b1-2)[Neu5Ac(a2-6)Gal(b1-4)GlcNAc(b1-6)]Man(a1-6)[Neu5Ac(a2-6)Gal(b1-4)GlcNAc(b1-2)Man(a1-3)][GlcNAc(b1-4)]Man(b1-4)GlcNAc(b1-4)GlcNAc. Put shortly: as §1
In assay [15] the target is Neu5Ac(a2-6)Gal(b1-4)GlcNAc(b1-3)Gal(b1-3)GlcNAc. A digest of the protocol:
as §1

Assay [16] has as its target Neu5Ac(a2-8)Neu5Ac(a2-3)Gal(b1-3)GalNAc(b1-4)[Neu5Ac(a2-8)Neu5Ac(a2-3)]Gal(b1-4)Glc. Put shortly:
as §1

The target in assay [17] is Neu5Gc(a2-3)Gal(b1-3)[Fuc(a1-4)]GlcNAc. A digest of the protocol:
as §1

About 410 targets per protein were measured; listed, in parts, are those with the strongest signals and a random draw of the rest.

B1: AntigenI/IIA3VP1 (Streptococcus mutans), C9E3B4 (protein)
chain: AANEADYQAKLTAYQTELARVQKANADAKAAYEAAVAANNAANAALTAENTAIKKRNADAKADYEAKLAKYQADLAKYQKDLADYPVKLKAYEDEQASIKAALAELEKHKNEDGNLTEPSAQNLVYDLEPNANLSLTTDGKFLKASAVDDAFSKSTSKAKYDQKILQLDDLDITNLEQSNDVASSMELYGNFGDKAGWSTTVSNNSQVKWGSVLLERGQSATATYTNLQNSYYNGKKISKIVYKYTVDPKSKFQGQKVWLGIFTDPTLGVFASAYTGQVEKNTSIFIKNEFTFYDEDGKPINFDNALLSVASLNREHNSIEMAKDYSGKFVKISGSSIGEKNGMIYATDTLNFKQGEGGSRWTMYKNSQAGSGWDSSDAPNSWYGAGAIKMSGPNNYVTVGATSATNVMPVSDMPVVPGKDNTDGKKPNIWYSLNGKIRAVNVPKVTKEKPTPPVKPTAPTKPTYETEKPLKPAPVAPNYEKEPTPPTRLEHHHHHH
As for B1, the “glycan array binding signal (z-score)” value with GalNAc(b1-3)GalNAc is 1.37; with GalNAc(b1-3)GlcNAc, -0.475; in assay [1], -0.868; with GlcA(b1-3)GlcNAc, -0.575; in assay [2], -1.35; in assay [3], 3.23. Further, the “glycan array binding signal (z-score)” value was -1.05 with Kdn(a2-6)Gal(b1-4)GlcNAc; -0.805 in assay [4]; 0.975 in assay [5]; 0.492 in assay [6]; 0.921 in assay [7]; 0.324 in [8]. Besides, the “glycan array binding signal (z-score)” value in assay [9] was -0.29; in assay [10], -0.627; in assay [11], -0.68; with Neu5Ac(a2-3)GalNAc it was -1.05; in assay [12], 0.439; in assay [13], 1.05. The “glycan array binding signal (z-score)” value in assay [14] was 0.993; in assay [15], -1.1; in assay [16], -0.035; in assay [17], -0.885.
